Test results: PubChem BioAssay AID1159580 (chemical genetic matrix, 2015)
In all, about 5,500 compounds went through this assay and about 2,000 (36%) were called active. About 18% were inconclusive and are not listed. No stated cut-off is given here; in the data, active means normalized growth mostly below about 0.91 (no sharp cut-off); inconclusive means no clear call, values can overlap the other calls; inactive means mostly above about 0.92. The list shows a part of the results.

Assay: chemical genetic growth profiling, strain panel (AID 1159580);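 further: tested at 20 µM; growth read once vehicle control cultures reached saturation at 30 °C; 1 = growth at the plate median or of vehicle wells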
Details: S. cerevisiae deletion strains, growth OD

Measured: normalized growth

COc1ccc(-c2cc(=O)c3ccccc3o2)cc1OC
inactive: locus YAL013W, strain DEP1, stronger effect = lower value 1.01 | locus YAL021C, strain ccr4, stronger effect = lower value 0.942 | locus YBR021W, strain FUR4, stronger effect = lower value 0.896 | locus YBR171W, strain sec66, stronger effect = lower value 0.917 | locus YBR229C, strain ROT2, stronger effect = lower value 1.04 | locus YCL029C, strain bik1, stronger effect = lower value 0.974 | locus YCR088W, strain abp1, stronger effect = lower value 0.929 | locus YDL005C, strain med2, stronger effect = lower value 0.919 | locus YDL040C, strain nat1, stronger effect = lower value 0.939 | locus YDL074C, strain BRE1, stronger effect = lower value 0.981 | locus YDL101C, strain DUN1, stronger effect = lower value 1.02 | locus YDL185W, strain tfp1, stronger effect = lower value 1.03 | locus YDL192W, strain arf1, stronger effect = lower value 0.989 | locus YDR001C, strain nth1, stronger effect = lower value 0.93 | locus YDR101C, strain arx1, stronger effect = lower value 0.95 | locus YDR150W, strain NUM1, stronger effect = lower value 1.05 | locus YDR159W, strain sac3, stronger effect = lower value 0.904 | locus YDR162C, strain NBP2, stronger effect = lower value 1.01 | locus YDR195W, strain ref2 1.13 | locus YDR297W, strain sur2, stronger effect = lower value 0.927 | locus YDR318W, strain mcm21, stronger effect = lower value 0.999 | locus YDR334W, strain swr1, stronger effect = lower value 0.922 | locus YDR335W, strain msn5, stronger effect = lower value 0.925 | locus YDR388W, stronger effect = lower value 1.01 | locus YDR502C, strain sam2, stronger effect = lower value 0.925 | locus YEL061C, strain CIN8, stronger effect = lower value 1.03 | locus YER015W, strain faa2, stronger effect = lower value 0.932 | locus YER016W, strain bim1, stronger effect = lower value 0.933 | locus YER110C, stronger effect = lower value 1.04 | locus YER111C, strain swi4, stronger effect = lower value 0.913 | locus YER155C, strain BEM2, stronger effect = lower value 1.07 | locus YER167W, strain BCK2, stronger effect = lower value 1.05 | locus YGL086W, strain mad1, stronger effect = lower value 0.982 | locus YGL248W, strain PDE1, stronger effect = lower value 0.97 | locus YGR135W, strain pre9, stronger effect = lower value 0.955 | locus YGR252W, strain gcn5, stronger effect = lower value 0.819 | locus YHR027C, strain rpn1, stronger effect = lower value 0.93 | locus YHR030C, strain SLT2, stronger effect = lower value 1.06 | locus YHR079C, strain IRE1 (second series), stronger effect = lower value 1.03 | locus YHR094C, strain hxt1, stronger effect = lower value 1.03 | locus YHR129C, strain ARP1, stronger effect = lower value 1.03 | locus YHR200W, strain rpn10, stronger effect = lower value 1.03 | locus YIL066C, strain RNR3, stronger effect = lower value 1.01 | locus YIL073C, strain SPO22, stronger effect = lower value 0.925 | locus YIL125W, strain kgd1, stronger effect = lower value 0.976 | locus YIR030C, strain dcg1, stronger effect = lower value 1.02 | locus YJL092W, strain hpr5, stronger effect = lower value 0.923 | locus YJL095W, strain BCK1, stronger effect = lower value 0.973 | locus YJL115W, strain asf1, stronger effect = lower value 0.928 | locus YJL129C, strain trk1, stronger effect = lower value 0.901 | locus YJL134W, strain LCB3, stronger effect = lower value 1.05 | locus YJL154C, strain vps35, stronger effect = lower value 0.938 | locus YJL168C, strain set2, stronger effect = lower value 1.03 | locus YJL187C, strain SWE1 (second series), stronger effect = lower value 0.982 | locus YJR043C, strain POL32, stronger effect = lower value 0.979 | locus YJR075W, strain HOC1, stronger effect = lower value 1.03 | locus YKL068W, stronger effect = lower value 1.03 | locus YKL085W, strain MDH1 (second series), stronger effect = lower value 1.03 | locus YKL085W, strain MDH1, stronger effect = lower value 1.03 | locus YKL190W, strain CNB1, stronger effect = lower value 1.03 | locus YKR001C, strain vps1, stronger effect = lower value 0.96 | locus YKR026C, strain gcn3, stronger effect = lower value 0.93 | locus YKR091W, strain srl3, stronger effect = lower value 0.935 | locus YLL041C, strain sdh2, stronger effect = lower value 0.941 | locus YLR027C, strain aat2, stronger effect = lower value 0.926 | locus YLR039C, strain RIC1, stronger effect = lower value 0.963 | locus YLR058C, strain SHM2, stronger effect = lower value 1.01 | locus YLR102C, strain apc9, stronger effect = lower value 1.03 | locus YLR262C, strain YPT6, stronger effect = lower value 0.875 | locus YLR268W, strain sec22, stronger effect = lower value 0.936 | locus YLR330W, strain CHS5, stronger effect = lower value 1.04 | locus YLR342W, strain FKS1 (second series), stronger effect = lower value 0.873 | locus YLR357W, strain rsc2, stronger effect = lower value 0.948 | locus YLR371W, strain rom2, stronger effect = lower value 1.04 | locus YLR384C, strain iki3, stronger effect = lower value 0.935 | locus YLR418C, strain cdc73, stronger effect = lower value 0.918 | locus YML016C, strain PPZ1, stronger effect = lower value 1.05 | locus YML032C, strain rad52, stronger effect = lower value 0.96 | locus YML124C, strain tub3, stronger effect = lower value 1.04 | locus YMR078C, strain ctf18, stronger effect = lower value 1.02 | locus YMR129W, stronger effect = lower value 0.945 | locus YMR223W, strain ubp8, stronger effect = lower value 0.99 | locus YMR231W, strain pep5, stronger effect = lower value 0.946 | locus YMR307W, strain GAS1, stronger effect = lower value 0.955 | locus YNL067W, strain RPL9B, stronger effect = lower value 0.969 | locus YNL209W, strain ssb2, stronger effect = lower value 0.936 | locus YNL233W, strain BNI4, stronger effect = lower value 1.02 | locus YNL250W, strain rad50, stronger effect = lower value 0.993 | locus YNL271C, strain bni1, stronger effect = lower value 0.995 | locus YNL298W, strain CLA4, stronger effect = lower value 0.934 | locus YNL307C, strain MCK1, stronger effect = lower value 1.02 | locus YNL322C, strain KRE1 (second series), stronger effect = lower value 0.953 | locus YNR052C, strain pop2, stronger effect = lower value 0.918 | locus YOL006C, strain TOP1, stronger effect = lower value 0.93 | locus YOL012C, strain htz1 1.9 | locus YOL147C, strain pex11, stronger effect = lower value 1.03 | locus YOR061W, strain CKA2, stronger effect = lower value 1.02 | locus YOR069W, strain VPS5, stronger effect = lower value 1.02 | locus YOR080W, strain dia2, stronger effect = lower value 0.928 | locus YOR136W, strain idh2, stronger effect = lower value 1.02 | locus YOR144C, strain elg1, stronger effect = lower value 0.994 | locus YOR265W, strain rbl2, stronger effect = lower value 0.935 | locus YOR316C, strain cot1, stronger effect = lower value 1.03 | locus YPR119W, strain clb2, stronger effect = lower value 1.04 | locus YPR141C, strain kar3, stronger effect = lower value 1.04 | locus YPR163C, strain tif3, stronger effect = lower value 0.993 | locus YPR167C, strain met16, stronger effect = lower value 1.02 | strain wtn01, stronger effect = lower value 0.93
active: locus YAL026C, strain drs2, stronger effect = lower value 0.838 | locus YAL030W, strain snc1, stronger effect = lower value 0.91 | locus YBL061C, strain skt5, stronger effect = lower value 0.898 | locus YBR009C, strain hhf1, stronger effect = lower value 0.772 | locus YBR023C, strain chs3, stronger effect = lower value 0.842 | locus YBR231C, strain swc5, stronger effect = lower value 0.83 | locus YBR279W, strain paf1, stronger effect = lower value 0.9 | locus YCL011C, strain gbp2, stronger effect = lower value 0.824 | locus YCL016C, strain dcc1, stronger effect = lower value 0.871 | locus YCL061C, strain MRC1, stronger effect = lower value 0.904 | locus YCL069W, strain vba3, stronger effect = lower value 0.921 | locus YDL035C, strain GPR1, stronger effect = lower value 0.824 | locus YDR069C, strain doa4, stronger effect = lower value 0.897 | locus YDR137W, strain rgp1, stronger effect = lower value 0.681 | locus YDR392W, strain spt3, stronger effect = lower value 0.41 | locus YEL003W, strain gim4, stronger effect = lower value 0.9 | locus YEL037C, strain rad23, stronger effect = lower value 0.872 | locus YEL061C, strain CIN8 (second series), stronger effect = lower value 0.913 | locus YER155C, strain BEM2 (second series), stronger effect = lower value 0.381 | locus YFR010W, strain ubp6, stronger effect = lower value 0.889 | locus YGL078C, strain dbp3, stronger effect = lower value 0.869 | locus YGL167C, strain pmr1, stronger effect = lower value 0.878 | locus YGL173C, strain kem1, stronger effect = lower value 0.897 | locus YGL227W, strain vid30, stronger effect = lower value 0.912 | locus YGL240W, strain doc1, stronger effect = lower value 0.772 | locus YGL253W, strain hxk2, stronger effect = lower value 0.718 | locus YHR013C, strain ard1, stronger effect = lower value 0.789 | locus YHR142W, strain chs7, stronger effect = lower value 0.683 | locus YJL095W, strain BCK1 (second series), stronger effect = lower value 0.823 | locus YJL164C, strain tpk1, stronger effect = lower value 0.855 | locus YJL166W, strain qcr8, stronger effect = lower value 0.824 | locus YJL187C, strain SWE1, stronger effect = lower value 0.913 | locus YKL009W, strain mrt4, stronger effect = lower value 0.801 | locus YKL160W, strain elf1, stronger effect = lower value 0.862 | locus YLL001W, strain dnm1, stronger effect = lower value 0.874 | locus YLL026W, stronger effect = lower value 0.899 | locus YLR221C, strain rsa3, stronger effect = lower value 0.872 | locus YLR258W, strain gsy2, stronger effect = lower value 0.859 | locus YLR262C, strain YPT6 (second series), stronger effect = lower value 0.728 | locus YLR320W, strain mms22, stronger effect = lower value 0.597 | locus YLR342W, strain FKS1, stronger effect = lower value 0.904 | locus YLR370C, strain arc18, stronger effect = lower value 0.894 | locus YML120C, strain ndi1, stronger effect = lower value 0.837 | locus YMR058W, strain fet3, stronger effect = lower value 0.852 | locus YMR125W, strain sto1, stronger effect = lower value 0.795 | locus YMR205C, strain PFK2, stronger effect = lower value 0.768 | locus YNL071W, strain lat1, stronger effect = lower value 0.665 | locus YNL248C, strain rpa49, stronger effect = lower value 0.884 | locus YNR049C, strain mso1, stronger effect = lower value 0.916 | locus YOR001W, strain rrp6, stronger effect = lower value 0.864 | locus YOR070C, strain gyp1, stronger effect = lower value 0.901 | locus YOR083W, strain WHI5, stronger effect = lower value 0.862 | locus YOR106W, strain vam3, stronger effect = lower value 0.806 | locus YOR184W, strain ser1, stronger effect = lower value 0.802 | locus YOR270C, strain vph1, stronger effect = lower value 0.539 | locus YOR290C, strain snf2, stronger effect = lower value 0.734 | locus YPL051W, strain arl3, stronger effect = lower value 0.854 | locus YPL078C, strain atp4, stronger effect = lower value 0.825 | locus YPL106C, strain sse1, stronger effect = lower value 0.788 | locus YPL240C, strain hsp82, stronger effect = lower value 0.923
